Test results as given in PubChem BioAssay AID641 (Vanderbilt High Throughput Screening Facility, 2007).
The whole screen tested about 58,000 compounds, of which about 3,400 (5.9%) were called active. Only a selection was taken, and actives are over-represented in it overall. Unmarked numbers belong to inactive results.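 Rule for the calls: active = luminescence count or its row- and column-corrected plate score outside the 99.7% band of the plate's sample wells, on either side; inactive = the rest.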

The molecules below were run against D(1A) dopamine receptor (Homo sapiens) (UniProt P21728) (assay: D1 CRE-luciferase signal change, two-sided – cell-based, HEK293 D1, dopamine EC30, D1 allosteric modulator project, primary screen (AID 641)). Settings: dopamine EC30 potentiation, at 10 µM, actives deviate in either direction.
Sequence of D(1A) dopamine receptor (Homo sapiens) (P21728 whole entry, looked up): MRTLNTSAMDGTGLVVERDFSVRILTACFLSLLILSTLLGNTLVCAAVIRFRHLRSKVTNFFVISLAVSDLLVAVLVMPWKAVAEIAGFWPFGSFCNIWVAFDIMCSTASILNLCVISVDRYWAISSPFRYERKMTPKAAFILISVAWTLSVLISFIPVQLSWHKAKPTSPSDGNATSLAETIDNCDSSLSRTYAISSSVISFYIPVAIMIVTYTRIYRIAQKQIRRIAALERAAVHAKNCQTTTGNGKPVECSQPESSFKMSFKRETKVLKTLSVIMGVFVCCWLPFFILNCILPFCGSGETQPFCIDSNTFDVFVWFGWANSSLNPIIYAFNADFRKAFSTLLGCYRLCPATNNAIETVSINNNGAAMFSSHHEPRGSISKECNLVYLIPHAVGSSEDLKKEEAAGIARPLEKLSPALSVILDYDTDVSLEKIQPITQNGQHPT
`COC(=O)Nc1c(C)n(C)n(-c2ccccc2)c1=O` gave a B-score of -1.4.
For `Fc1ccc2[nH]c3c(N4CCSCC4)ncnc3c2c1`, the B-score was -5.42 (active).
In the case of `CCc1nnc(NC(=O)C2CCCN2S(=O)(=O)c2ccccc2)s1` (stereo not drawn), the B-score was -0.0231.
For `CCOC(=O)C1Cn2c(nc3c(c2=O)C(C)(CC)Cc2ccccc2-3)S1` (stereo not drawn), the B-score was -0.309.
Molecule `CCN1CCN(Cc2c(O)ccc3c(=O)c(-c4ccc(OC)c(OC)c4)c(C(F)(F)F)oc23)CC1` has a B-score of -0.698.
`COc1nc(OC)nc(N(C)CCO)n1` showed a B-score of 0.849.
With `COCCn1c(-c2ccc(OC)c(OC)c2)nc2ccccc21` the B-score was 1.2.
`CC(CNC(=O)c1ccc(Br)o1)NC(=O)c1ccc(Br)o1` (stereo not drawn) was tested, and the B-score was -0.012.
With `CCc1ccc2oc(-c3ccc(N)cc3)nc2c1` the B-score was -5.51 (active).
`COC(=O)c1ccc(NC(=O)c2ccco2)cc1` gave a B-score of -1.96.
Molecule `O=C(c1ccc2c(c1)OCCO2)C1CCN(S(=O)(=O)c2cccc(F)c2)CC1` has a B-score of 0.0652.
`Cc1ccc(C(c2sc3nc(C)nn3c2O)N2CCN(c3ccc(F)cc3)CC2)cc1` (stereo not drawn) showed a B-score of -1.2.
For `CCOc1ccc(Nc2oc(Cc3ccccc3)nc2C#N)cc1`, the B-score was 3.11 (active).
For `Cc1nc2ccccc2c2oc(C(=O)NCC3CCCO3)cc12` (stereo not drawn), the B-score was 1.81.
For `Cc1ccc(N2C(=O)c3oc4ccccc4c(=O)c3C2c2cccnc2)nc1` (stereo not drawn), the B-score was 0.194.
Work on `CCn1cc(C(=O)N2CC=C(c3ccccc3)CC2)c(=O)c2ccc(C)nc21` yielded a B-score of 1.17.
For `COCCNC(=O)C(c1ccc(C)o1)N(Cc1ccccc1)C(=O)Cn1nnc2ccccc21` (stereo not drawn), the B-score was 0.0616.
Molecule `Fc1ccc(-c2nnc3sc(-c4ccc5c(c4)OCO5)nn23)cc1` has a B-score of 0.575.
In the case of `O=C(Oc1ccc(-c2nc(-c3ccccn3)no2)cc1)c1ccccc1`, the B-score was -2.61 (active).
For `O=C(c1ccco1)N1CCN=C1SCc1cccc(Cl)c1`, the B-score was 6.32 (active).
For `O=C(Nc1cccnc1)c1ccc2c(c1)OCO2`, the B-score was -0.0115.
For `COc1ccc(C(=O)n2nc(-c3ccc(C)cc3)nc2N)cc1OC`, the B-score was 0.0973.
Molecule `Cn1c(=NC(=O)C2CC2)sc2cc(F)cc(F)c21` has a B-score of 1.19.
Molecule `COC(=O)Cn1c(=NC(=O)CSCC(=O)Nc2cc(C)on2)sc2ccccc21` has a B-score of -0.763.
For `Cc1nn(-c2ccccc2)c2c1C(=O)NC(=O)C(C)(C)C2`, the B-score was 20.5 (active).
`Cc1occc1C(=O)N1CCCc2ccccc21` gave a B-score of 0.259.
Work on `O=C(NCc1ccco1)c1cccn2c(=O)c3cc(Br)ccc3nc12` yielded a B-score of -0.861.
Molecule `COc1ccc(-n2nnc3c(=O)n(CC(=O)N4CCC(Cc5ccccc5)CC4)cnc32)cc1` has a B-score of -0.0249.
With `CCCOC(=O)CC1C(=O)NCCN1Cc1ccc(F)cc1` (stereo not drawn) the B-score was -0.0757.
For `CC1CCc2c(sc3c2C2=NS(=O)(=O)CCN2C=N3)C1` (stereo not drawn), the B-score was 1.19.
In the case of `Cc1cc(C)c2c(n1)nn1c(-n3ccnc3)cc(C)nc21`, the B-score was 5.98 (active).
`O=S(=O)(c1cccs1)N1CCc2ccccc2C1` was tested, and the B-score was 7.95 (active).
`O=C(C1CC1)N1CCN=C1SCc1ccc(Cl)cc1` was tested, and the B-score was 0.0469.
In the case of `COCCn1nnnc1CN1CCC(NC(=O)Nc2cccc(OC)c2)CC1`, the B-score was -0.857.
In the case of `O=C1CCCN1CCCNc1ncnc2c1[nH]c1ccccc12`, the B-score was -0.02.
`CS(=O)(=O)NCc1ccc(C(=O)NCc2ccccc2)cc1` was tested, and the B-score was 0.452.
Molecule `CN(c1nc2ccccc2n2c(-c3ccco3)nnc12)S(=O)(=O)c1ccccc1` has a B-score of 1.04.
Molecule `COc1cc(NS(=O)(=O)c2ccccc2)ccc1-n1nc(C)cc1C` has a B-score of -0.763.
`O=C(CCN1C(=O)c2ccccc2C1=O)Nc1ccncc1` was tested, and the B-score was 0.176.
`O=C(C1CCN(S(=O)(=O)c2cccs2)CC1)N1CCCCCC1` showed a B-score of -0.0225.
`C#CCNc1nc(C(C)C)nc2c1nnn2Cc1ccccc1F` was tested, and the B-score was 8.02 (active).
`O=C(CSc1nnc2scc(-c3ccc(F)cc3)n12)NCc1ccco1` was tested, and the B-score was 6.74 (active).
Molecule `Cc1ccccc1OCC(=O)Nc1ccc(N2CCN(C(=O)C(C)C)CC2)c(Cl)c1` has a B-score of -0.399.
Molecule `N#C/C(=C1\CCCN1)c1nc(-c2ccccc2)cs1` has a B-score of -1.24.
With `Cc1ccccc1Cn1c(=O)[nH]c2ccccc21` the B-score was -0.259.
Molecule `N#Cc1nc(COc2ccc(Cl)cc2)oc1N1CCCC1` has a B-score of 2.09.
`Cc1ccc(S(=O)(=O)C(C#N)c2nc3ccccc3nc2N2CCCC2)cc1C` (stereo not drawn) gave a B-score of 0.792.
In the case of `Cc1c(-c2nn(C)c(=O)c3ccccc23)oc2ccc(F)cc2c1=O`, the B-score was 1.77.
For `c1nnc2c3c4c(sc3ncn12)CCC4`, the B-score was 0.277.
`Nc1ccc(-c2nnc(-c3ccc(-c4ccccc4)cc3)o2)cc1` showed a B-score of -0.481.
In the case of `COC(=O)c1ccccc1NC(=O)C1CCN(S(=O)(=O)c2cc(OC)ccc2OC)CC1`, the B-score was 16.9 (active).
`Cc1cc(=O)n2nc(N3CCCC3C(=O)NCCCN3CC(C)CC(C)C3)sc2n1` (stereo not drawn) gave a B-score of -0.000281.
`CN(C)/C=C1/C(=O)Nc2ccccc21` gave a B-score of 0.196.
For `CC1(C)CC(=O)C=C(NC2CC(C)(C)NC(C)(C)C2)C1`, the B-score was -0.998.
`Cc1cc2c(cc1C)NC(c1ccccn1)C1=C(CC(C)(C)CC1=O)N2` (stereo not drawn) gave a B-score of -0.653.
In the case of `CC(C)(C)c1nc(NCC2CCCO2)c2nnn(Cc3ccccc3)c2n1` (stereo not drawn), the B-score was 0.157.
`CCOc1ccc2[nH]c(=O)c(CN(Cc3nnnn3CCc3ccccc3)CC3CCCO3)cc2c1` (stereo not drawn) was tested, and the B-score was 1.9.
`COc1ccc(CNC(=O)c2cc3c(=O)n4ccccc4nc3n(CC3CCCO3)c2=N)cc1` (stereo not drawn) gave a B-score of -0.73.
`O=C(CCC(=O)OCC(F)(F)C(F)F)NCc1ccccc1` was tested, and the B-score was 0.31.
In the case of `N#Cc1c(N)sc2c1CCN(C(=O)OCc1ccccc1)C2`, the B-score was 5.84 (active).
With `CC(NC(=O)CN1CCN(Cc2ccc(Cl)cc2)C1=O)c1ccc2c(c1)OCCO2` (stereo not drawn) the B-score was -0.383.
`CN(C)c1cc(N)c2ccccc2n1` (tested in a mixture with another compound) showed a B-score of -2.66.
Work on `CC(C[N+](C)(C)C)OC(N)=O` (stereo not drawn) yielded a B-score of 0.394.
